Source: article PMC9574860, “Chemical Toolkit for PARK7: Potent, Selective, and High-Throughput” (Journal of Medicinal Chemistry, 2022)
In all, about 7,900 compounds went through this assay and about 400 (5.1%) showed an effect of 50% or more. Many of the other results were omitted from the sample, so strong results are more common in it than they were.

Each compound was assayed against Parkinson's disease protein 7 (PARK7/DJ1) (human, UniProt Q99497) (assay: primary screen, percent inhibition; read as competition with a fluorescent probe by fluorescence polarization; higher = more effect of the substance). Details: 100 µM.
Chain of Parkinson's disease protein 7 (PARK7/DJ1) (Q99497 whole entry, looked up, the tested form may be a part): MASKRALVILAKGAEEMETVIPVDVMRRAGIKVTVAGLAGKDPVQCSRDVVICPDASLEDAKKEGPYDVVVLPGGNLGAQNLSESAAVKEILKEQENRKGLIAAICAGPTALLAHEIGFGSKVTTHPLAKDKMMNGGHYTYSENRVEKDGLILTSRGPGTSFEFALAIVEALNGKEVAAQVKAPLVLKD
Method: The screen was conducted using the conditions as described above in 1536-well plates (Corning 3724) with a reaction volume of 8 μL per well. The compound library containing 7887 covalent fragments was purchased at Enamine Ltd. and received as 100 mM DMSO stocks in 384 well LDV Echo plates (Labcyte LP-0200). Stock solutions of 0.26 μM PARK7 and 80 nM JYQ-107 were prepared. Using a Labcyte Echo550 acoustic dispenser, 8 nL of the DMSO stock solution of the library compounds was transferred from the source plates into the empty 1536-well screening plates to obtain a 100 μM final compound concentration. Next, PARK7 (6 μL, final concentration 0.2 μM) was dispensed using a Biotek MultiflowFX liquid dispenser and incubated for 2 h, followed by dispensing the probe JYQ-107 (2 μL, final concentration 20 nM). After 2 h incubation, the FP signal was recorded on a BMG Labtech PHERAstar plate reader (λex/em 480/520 nm). The relative loss of FP signal compared with reference controls was used to calculate the remaining enzyme activity.

Row | SMILES | Inhibition %
1 | CSc1ccc(CN(C)C(=O)CCl)cc1 | 14.4%
2 | CN(C)C=CC(=O)c1cc2ccccc2o1 | 0.589%
3 | C=CC(=O)N1CCN(CC(C)C)C(=O)C1 | 0.18%
4 | CC(CC(O)c1ccc(F)cc1)Nc1ccc(C#N)nc1 (stereo not drawn) | 9.7%
5 | CC(=O)Nc1ccc(Sc2nccnc2C#N)cc1 | 18.2%
6 | Cc1cc(C(=O)CCl)c(C)n1C | 72.1%
7 | O=S(=O)(F)CCSc1nnc2ccccn12 | 53.9%
8 | C=CC(=O)N1CCCC(CC#N)C1 (stereo not drawn) | 5.07%
9 | COC(=O)c1ccccc1S(=O)(=O)F | 52.5%
10 | C=CC(=O)NCC1CC(C)OC(C)C1 (stereo not drawn) | 11.1%
11 | Cc1cc(C#N)nc(NC2CCCCCC2)n1 | 2.75%
12 | COC(=O)Nc1ccc(S(=O)(=O)F)cc1[N+](=O)[O-] | 101%
13 | C=CC(=O)N1CCC(c2nc(C(F)(F)F)c[nH]2)CC1 | 0.0839%
14 | O=C(CCl)N1CCN(S(=O)(=O)Cc2ccccc2)CC1 | 13.1%
15 | C#Cc1ccc(C=C(C#N)C(=O)Nc2ccncc2)cc1 | 73.3%
16 | O=C(CCl)Nc1ccc2c(c1)OC(F)(F)O2 | 37.9%
17 | CCc1ccc(NC(=O)CCl)cc1 | 99.1%
18 | O=S(=O)(c1cc(Cl)ccc1Cl)n1ccnc1 | 7.81%
19 | O=c1c2ccccc2nc(S)n1CCS | 7.43%
20 | CCCn1nc2c(cc1=O)CN(C1CC(C)OC1=O)CC2 (stereo not drawn) | 86.8%
21 | O=C(CCl)c1cnc(N2CCCCC2)s1 | 8.03%
22 | NC(=O)C1CCCCN1C(=O)CCl (stereo not drawn) | 12.3%
23 | O=S(=O)(F)c1ccc(S(=O)(=O)Nc2ccncc2F)cc1 | 17.6%
24 | N#Cc1c(N)nc2n1CCS2 | 4.18%

Row | SMILES | Inhibition %
25 | CC1CC(N2CCc3sccc3C2)C(=O)O1 (stereo not drawn) | 13.9%
26 | Cc1noc(C)c1CNC(=O)CCl | 46.7%
27 | COc1ccc2[nH]c(C)c(C(=O)CCl)c2c1 | 4.84%
28 | N#CCCN(C(=O)CCl)c1ccccc1 | 14.9%
29 | Cc1nc(C=CC(=O)N2CCC(C)(C(=O)O)C2)cs1 (stereo not drawn) | 5.72%
30 | CN(C(=O)CCCl)c1ccccc1 | 9.16%
31 | O=S(=O)(F)c1ccc(S(=O)(=O)Nc2cccc(F)n2)cc1 | 54.7%
32 | Cc1ccc(C)c(C(=O)Cn2cnc(C#N)n2)c1 | -2.83%
33 | C=CC(=O)N1CCOCC1c1cccc(F)c1 (stereo not drawn) | 2.96%
34 | C=CC(=O)NCCc1nc2c(C)cccc2o1 | 9.51%
35 | COc1ccc(NC(=O)CCl)cc1Cl | 28.1%
36 | NS(=O)(=O)c1cccc(NC(=O)CCCl)c1 | 4.37%
37 | O=C(CCl)NC(=O)Nc1ccc2c(c1)OCCCO2 | 7.15%
38 | O=C(CCl)Nc1ccc(Br)cc1C(=O)O | 46.1%
39 | N#CC(=Cc1ccc(Cl)cc1)C(=O)Nc1ccncc1 | 2.9%
40 | Cc1ccc(S(=O)(=O)F)c2c1NCCC2 | 4.21%
41 | CC1c2cccn2CCN1C(=O)n1ccnc1 (stereo not drawn) | 22%
42 | COc1ccccc1C(=O)Nc1cccc(S(=O)(=O)F)c1 | 4.59%
43 | N#CSc1c(Cl)nc2sccn12 | 13.7%
44 | Cc1ccc(NC(=O)CCl)cc1S(=O)(=O)N(C)C | 10.4%
45 | N#Cc1cccc(F)n1 | 4.58%
46 | O=C(CCl)Nc1cccc(S(=O)(=O)N2CCCC2)c1 | 7.91%
47 | CN1CCCN(C(=O)c2ccc(S(=O)(=O)F)cc2)c2ccccc21 | 17.9%
48 | N#CN(CCn1cncn1)c1ccccc1 | 6.47%

Row | SMILES | Inhibition %
49 | CS(=O)(=O)OCC1CCCNC1=O (stereo not drawn) | 7.7%
50 | NS(=O)(=O)c1cccc(NC(=O)CCl)c1 | 14.7%
51 | O=C(CCl)Nc1ccc2c(c1)OCO2 | 46.5%
52 | CCC(=O)N1CCc2cc(C(=O)CCl)ccc21 | 3.43%
53 | CN(Cc1ccccc1)C(=O)C=CC(=O)O | 23.5%
54 | C=C(Cl)CSc1nc(N)cc(N)n1 | 18.5%
55 | C=CC(=O)N[C@@H]1C=C[C@H](CO)C1 | 8.28%
56 | NC(=O)Cc1cc(=O)[nH]c(S)n1 | 52.6%
57 | O=C(O)c1ccc(NS(=O)(=O)C=Cc2ccccc2)cc1 | 6.88%
58 | O=C(O)CC1OCCCO1 | -4.03%
59 | Cl.O=C(CCl)Nc1ccc(N2CCCCC2)cc1 | 89.3%
60 | CN(Cc1cccnc1)C(=O)n1ccnc1 | 10.8%
61 | Cc1ccccc1CCNC(=O)n1ccnc1 | 101%
62 | C=CC(=O)Nc1cnn(C2CCOCC2)c1C | 8.19%
63 | C=CC(=O)Nc1ccc(OC)c(F)c1 | 4.48%
64 | O=C(CCl)c1ccc(O)cc1 | 86.7%
65 | C=CC(=O)NC1CCc2nnc(CC)n2C1 (stereo not drawn) | 7.66%
66 | C=CC(=O)N1CCC(OCC2CC2)CC1 | -0.254%
67 | COc1ccccc1NS(=O)(=O)C=Cc1ccccc1 | 7.7%
68 | C=CC(=O)N(C)CC1COc2ccccc2O1 (stereo not drawn) | 3.26%
69 | C=CC(=O)Nc1ccc2c(c1)CCCO2 | 7.61%
70 | N#CN(Cc1nnc(C2CCC2)o1)c1ccc(F)c(Cl)c1 | -0.412%
71 | N#Cc1ccc(N2CCCC(C(N)=O)C2)cn1 (stereo not drawn) | 6.47%
72 | C=CC(=O)N1CCN(c2ccccc2F)CC1 | 7.53%

Row | SMILES | Inhibition %
73 | CC(F)(F)C1(C(=O)Nc2cccc(S(=O)(=O)F)c2)CC1 | 95.7%
74 | CN(CC1CCCCC1)C(=O)CCl | 50%
75 | N#Cc1ccc(C(=O)O)c(=O)[nH]1 | 83.7%
76 | N#Cc1nc(C2CC2)oc1N1CCN(C(=O)C2CC2)CC1 | 5.36%
77 | O=C(CCl)NCc1ccc(N2CCOCC2)c(F)c1 | 10.8%
78 | CC(C)C1NC(=O)C12CCCCCC2 (stereo not drawn) | 9.56%
79 | Cc1ccc(Oc2ccccc2NC(=O)CCl)cc1 | 2.56%
80 | C=CC(=O)N1CCCC(n2ccnn2)CC1 (stereo not drawn) | 11.9%
81 | CN(C)S(=O)(=O)c1cccc(NC(=O)CCl)c1 | 15.5%
82 | O=C(CCl)c1ccccc1 | 56.6%
83 | C=CCNC(=O)C(C#N)=Cc1cc(F)ccc1F | 6.92%
84 | CC1(C)OB(c2cc(Cl)cc(Cl)c2)OC1(C)C | 81%
85 | O=C1CCCc2cc(C(=O)CCl)ccc2N1 | 86.5%
86 | O=C1CC2(CCN(Cc3ccc(Cl)cc3Cl)CC2)N1 | -1.16%
87 | Cc1cccc(NC(=O)NC2C(=O)OCC2(C)C)n1 (stereo not drawn) | 7.98%
88 | Cc1cc(C(=O)CCl)c(C)n1-c1ccccn1 | 71.3%
89 | N#Cc1ncccc1N1CCC=C(F)C1 | 20.1%
90 | O=C(CCl)Nc1ccc(S(=O)(=O)N2CCOCC2)cc1 | 87.4%
91 | O=c1onc(-c2ncccn2)n1Cc1ccc(Cl)s1 | 2.32%
92 | O=S(=O)(F)c1ccc(S(=O)(=O)NC2CCCC2O)cc1 (stereo not drawn) | 16.5%
93 | Cc1cc(S(N)(=O)=O)cc(NC(=O)CCl)c1C | 2.37%
